Assay outcomes from PubChem.
Shown are actives, neighbours in structure and some others; about 11% of the full set was active somewhere.
HTT aggregate – reduces HttQ103-GFP aggregates in PC12 cells. PC12 HttQ103-GFP aggregates, Acumen cytometry, 40 h. 220,000 compounds, 1.1% hits. AID 1688. Potency, µM (doses to about 46.1 µM), for the others: top-dose activity change, negative = inhibition, usual class: inhibitors; active = well fitted curve in the direction sought with a large enough effect; inconclusive = small, poorly fitted or top-dose-only effect, or another doubt; inactive = no such curve, though single readings can be large; an effect the other way counts as inactive or inconclusive; also: potency is read from the fitted curve at half-maximal effect; % is scaled to controls: 0 for no effect and ±100 for the full control effect; nearly all actives have a fitted effect of over 60% in size
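Read-out: GFP aggregate count by laser scanning cytometer (488 nm excitation, 500-530 nm emission, 1–25 µm objects >6 SD above background). Cells: PC12, inducible HTTex1-Q103-GFP, 100 nM tebufenozide; compounds titrated.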
ALDH1A1 inh – ALDH1A1 (human) enzyme inhibition; P00352; Purified ALDH1A1, NADH fluorescence, propionaldehyde substrate; Potency, µM (doses to about 75.3 µM), for the others: at the top dose activity, negative = inhibition, most hits filed as inhibitors; 220,000 compounds, 7.3% hits; AID 1030;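 also: potency is read from the fitted curve at half-maximal effect; plate controls were no enzyme wells and a reference inhibitor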
RGS12 GoLoco inh – RGS12 GoLoco-Gai1 interaction inhibition; P63096; Gai1:RGS12 GoLoco peptide FP, rhodamine, 10 min; Potency, µM (top dose mostly 61.6 µM), for inactives: top-dose activity, negative = inhibition, actives largely listed as inhibitors; 230,000 compounds, 0.44% hits; AID 880; active = well fitted inhibition curve with a large enough effect, not every such curve was filed as active; inactive = no such curve, though single readings can be large or run the other way; also: potency is read from the fitted curve at half-maximal effect; % is scaled to controls: 0 for no effect and ±100 for the full control effect; nearly all actives have a fitted effect of over 30% in size
Target sequence (P63096 whole entry, looked up): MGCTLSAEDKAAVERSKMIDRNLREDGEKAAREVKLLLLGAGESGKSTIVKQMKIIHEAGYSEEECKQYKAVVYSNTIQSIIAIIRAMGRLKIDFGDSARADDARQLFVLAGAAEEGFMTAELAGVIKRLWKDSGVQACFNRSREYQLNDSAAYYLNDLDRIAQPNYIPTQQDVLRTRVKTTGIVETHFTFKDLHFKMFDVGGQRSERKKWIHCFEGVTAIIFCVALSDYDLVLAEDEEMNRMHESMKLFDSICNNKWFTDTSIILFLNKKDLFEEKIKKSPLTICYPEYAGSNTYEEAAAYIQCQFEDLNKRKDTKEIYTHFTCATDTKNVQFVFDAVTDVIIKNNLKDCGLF
PNC assembly inh – inhibitors of perinucleolar compartment assembly | 140,000 compounds, 3.1% hits | PC3M PTB-GFP, PNC prevalence imaging, 16 h; hits give low values | activity change (PNC), negative = inhibition, % at 10 µM;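 active = readout at or below -70, meaning at least 70% loss of cells showing the perinucleolar compartment, a nuclear body marking cancer cells; inconclusive = readout between -30 and a set limit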;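 also: plate controls were DMSO wells for no effect and camptothecin positive control wells for full effect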
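Read-out is percentage of cells bearing a perinucleolar compartment, from automated 20x imaging of fixed, Hoechst-stained PC3M PTB-GFP cells. Cells were seeded 4 h, then exposed 16 h to compound (23 nl of library stock) in duplicate plates.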
HTT ATP protect – cytoprotection in Huntington HTT-Q103 PC12 cell model. 230,000 compounds, 0.14% hits. PC12 HTT-Q103 induced, cytoprotection, ATP luminescence, 40 h. Potency, µM (highest dose often 56.4 µM), inactives show cytoprotection (ATP increase), hits mostly activators; active = well fitted curve in the direction sought with a large enough effect; inconclusive = small, poorly fitted or top-dose-only effect, or another doubt; inactive = no such curve, though single readings can be large; an effect the other way counts as inactive or inconclusive; also: potency is read from the fitted curve at half-maximal effect; % of control where 0% means no effect; nearly all actives have a fitted effect of over 45% in size
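Rat PC12, Q103 Htt exon1-GFP fusion, ecdysone promoter; tebufenozide inducer 100 nM final; compound titration; qHTS, 1500 cells/well; ATPlite luminescent read.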
HPGD block – blocks human HPGD enzyme activity; 150,000 compounds, 4.3% hits; P15428; purified HPGD, NADH fluorescence kinetic, PGE2 substrate; Potency, µM, without a hit: at the highest dose activity change, negative = inhibition, usual class: inhibitors; also: potency is read from the fitted curve at half-maximal effect; % is scaled to controls: 0 for no effect and ±100 for the full control effect
Target sequence (P15428 whole entry, looked up): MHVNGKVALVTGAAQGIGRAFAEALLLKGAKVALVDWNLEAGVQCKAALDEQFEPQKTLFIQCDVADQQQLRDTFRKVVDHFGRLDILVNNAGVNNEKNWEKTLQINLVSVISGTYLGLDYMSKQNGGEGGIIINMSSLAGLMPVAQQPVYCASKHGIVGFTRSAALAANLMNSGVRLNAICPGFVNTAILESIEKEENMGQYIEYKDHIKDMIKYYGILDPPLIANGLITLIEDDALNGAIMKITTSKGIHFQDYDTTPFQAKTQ
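NADH formation kinetics: reaction with 30 uM PGE2 and 1 mM NAD+ (final), 20 nM enzyme, Tris-HCl pH 8 with Tween 20, after 15 min compound preincubation at room temperature. Fluorescence change, last versus first of five reads.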
The depositor's hits bear a star; ? = inconclusive; . = no result shown; [ ] = another dose, or the depositor's remark. Unless noted, calls follow the shape of the dose curve; as a rule, active = well fitted inhibition curve with a large enough effect (not every such curve was filed as active); inconclusive = small, poorly fitted or top-dose-only effect, or another doubt; inactive = no such curve, though single readings can be large or run the other way.

SMILES	HTT aggregate	ALDH1A1 inh	RGS12 GoLoco inh	PNC assembly inh	HTT ATP protect	HPGD block
O=C1CCCC/C1=N\Nc1ccc(C2CCCCC2)cc1	-2.3%[9.22 µM]	.	9.3%	.	-19.4%[10 µM]	.
CCCNC(=O)OC[C@@H]1O[C@H](CCO/N=C(\C)CCC(=O)OC[C@@H]2O[C@H](C#Cc3ccccc3)C=C[C@@H]2Oc2ccc(C)cc2)C=C[C@@H]1Oc1ccc(OC)cc1	.	10.9%[13.5 µM]	.	.	-8.8%[10 µM]	.
CC1=CC(=O)C2=C(C)CC[C@@H]3[C@@H](OC(=O)[C@H]3C)[C@H]12	.	-0.2%[20.9 µM]	2.6%[21.6 µM]	.	2.1%[40.3 µM]	0.7%
COc1ccc(C)cc1NC(=O)C(OC(=O)c1ccc([N+](=O)[O-])o1)c1ccccc1 (stereo not given)	4.3%	17.8µM*	13.3%	19.6	47.2%[0.074 µM]	-14.3%
COc1ccc(C(=O)N/N=C(\C)c2ccc3c(c2)C2C=CCC2C(c2ccccc2)N3)cc1 (stereo not given)	?	11.2µM*	-4.8%	-1.0	5.3%[10 µM]	-23.2%
Cc1ccccc1OCC1CO1 (stereo not given)	.	?	-5.2%	.	7.7%	-9.9%
O=[N+]([O-])/C(C(Cl)=C(Cl)Cl)=C(/Sc1ccccc1)N1CCCCC1	7.8%[9.22 µM]	17.8µM*	3.9%	.	5.8%[10 µM]	.
C=C(C)C(=O)Nc1nnc(-c2ccccc2C)s1	-8.5%[9.22 µM]	7.94µM*	9.3%	.	-32.3%[10 µM]	.
COc1ccc(S(=O)(=O)NCCCCNS(=O)(=O)c2ccc(OC)cc2)cc1	-2.0%	1.26µM*	1.7%	8.5	-13.2%[0.074 µM]	-9.7%
COC(=O)NC(/C(C(=O)OC)=C(\C)NCc1ccccc1)c1cccc(F)c1 (stereo not given)	.	-20.6%[13.5 µM]	.	.	11.1%[10 µM]	.
CCOC(=O)c1c(CC(C)C)csc1NC=O	2.3%	?	1.7%	24.8	7.1%	-19.3%
O=C(O)CNc1nc(-c2ccccc2)c2cc([N+](=O)[O-])ccc2n1	6.2%	17.8µM*	-2.5%	13.2	-14.3%[10 µM]	-20.6%
CNC(=O)COC(=O)c1ccccc1C(=O)c1ccc(Cl)c([N+](=O)[O-])c1	28.2µM*	-0.5%	10.7%	.	-35.3%[10 µM]	.
CCOc1ccc(NC2c3ccccc3C(=O)N2Cc2ccc3c(c2)OCO3)cc1 (stereo not given)	?	?	5.8%	-21.6	-59.6%	28.2µM*
COc1ccc(C(=O)Nc2nncs2)cc1S(=O)(=O)N1CC(c2ccccc2)CC1=O (stereo not given)	9.4%	?	86.8%	-0.2	-3.2%	-8.9%
C/C(=N\OCC(=O)N/N=C/c1ccccc1)c1cccs1	16.7%	10.6%	4.6%	2.3	16.9%[10 µM]	0.9%
Cc1ccc(C)c(N2CCN(C(=O)c3ccc(CS(=O)(=O)c4ccccc4C)o3)CC2)c1	28.2µM*	?	9.6%	20.8	-7.9%[10 µM]	-7.5%
CCC(OC(=O)c1cccs1)C(=O)NCc1ccco1 (stereo not given)	-4.2%	22.4µM*	3.2%	-101.1*	-3.0%[10 µM]	-15.2%
CCOCCCNS(=O)(=O)c1ccc2c(c1)CCN2C(=O)CC	-20.1%	-5.7%	-14.4%	-109.7*	25.8%	-1.2%
COc1ccc(C2/C(=C(/O)c3ccccc3)C(=O)C(=O)N2CO)cc1 (stereo not given)	-5.9%	?	-9.5%	35.2	-9.3%	-12.8%
O=C(CCc1ccccc1)Nc1ccc2c(c1)OCCO2	-1.6%	-7.5%	2.1%	-15.1	-16.1%	-16.7%
COc1cccc(NC(=O)N2CCCc3ccccc32)c1	-0.3%[9.22 µM]	?	3.0%	.	-7.8%[10 µM]	.
CNC(=O)CSc1nc2c(c(=O)n(C)c(=O)n2C)n1Cc1ccc(C)cc1	16.6%	-4.1%	7.4%	-1.9	18.9%[10 µM]	-15.9%
Cc1ccc2c(CN3CCN(S(=O)(=O)/C=C/c4ccccc4)CC3)cc(=O)oc2c1	15.9%	0.2%	2.9%	64.9	36.6%[10 µM]	-8.6%
CC(c1ccccc1)C1C(C#N)=C(N)SC(N)=C1C#N (stereo not given)	-4.9%	20µM*	.	7.0	-4.5%	.
SMILES	HTT aggregate	ALDH1A1 inh	RGS12 GoLoco inh	PNC assembly inh	HTT ATP protect	HPGD block
CCn1c(SCC(=O)Nc2ccc(C(=O)OC)cc2)nnc1-c1cccs1	-11.2%	6.4%	4.7%	?	14.6%[0.074 µM]	-10.0%
COC(=O)C1=C(C)NC(=S)NC1c1ccc(-c2ccccc2C(=O)OC)o1 (stereo not given)	3.8%	15.8µM*	-0.1%	.	-22.7%	.
O=C(O)C(Cc1c[nH]c2ccccc12)N1C(=O)c2ccccc2C1=O (stereo not given)	7.5%[9.22 µM]	9.5%	10.4%	.	-6.3%[10 µM]	.
Cc1ccc(S(=O)(=O)c2nc(C)oc2N2CCOCC2)cc1	-3.4%[9.22 µM]	-8.6%	17.9%	.	19.4%[10 µM]	.
CC(C)CCN1CCN(C2CCN(c3ccccc3)CC2)CC1CCO (stereo not given)	-7.6%[9.22 µM]	4.0%	12.9%	.	2.1%[10 µM]	.
COc1ccc(CCC(=O)c2c(O)cc(O[C@@H]3O[C@H](CO)[C@@H](O)[C@H](O)[C@H]3O[C@@H]3O[C@@H](C)[C@H](O)[C@@H](O)[C@H]3O)cc2O)cc1O	.	?	20.9%	.	-14.9%	-3.1%
O=C(CSc1ccccc1)NCc1ccccn1	-0.5%	8.8%	1.7%	?	7.5%[1.9 µM]	-14.9%
CCOC(=O)c1c(C)n(OCc2ccccc2)c2ccc3nonc3c12	10.2%	?	2.5%	26.0	-1.4%[10 µM]	?
CC1Oc2ccccc2N(CC(=O)c2ccc(F)cc2)C1=O (stereo not given)	3.4%	-1.5%	3.2%	.	-20.9%	.
COc1ccc(C(=O)NNC(=O)OC(C)(C)C)cc1	-2.2%[9.22 µM]	.	2.7%	.	-1.6%[10 µM]	.
COc1ccc(NC(=O)CSc2nc3ccccc3c(=O)n2CCC(=O)N2CCCCC2)cc1	2.4%	15.8µM*	3.1%	72.5	11.1%	-5.2%
CC1CCCN(C(=O)CCCn2c(=S)[nH]c3ccccc3c2=O)C1 (stereo not given)	13.2%[9.22 µM]	17.8µM*	5.3%	?	-2.4%	7.94µM*
COc1ccc(C(=O)/C(C#N)=N/Nc2ccc([N+](=O)[O-])cc2)cc1	1.26µM*	?	53.9%	.	-161.8%	.
c1ccc(Cn2c(NCc3ccncc3)nc3ccccc32)cc1	6.4%[9.22 µM]	25.1µM*	9.4%	.	14.6%[10 µM]	.
O=C(NC(=S)Nc1ccc(-c2ccc(CO)o2)cc1)c1cccs1	-5.9%	20µM*	16.4%	.	18.3%	.
Cc1ccc(C)c(NC(=O)c2cc(-c3cccnc3)nc3ccccc23)c1	-13.2%	4.7%	7.0%	.	-1.2%[10 µM]	.
Cc1cccc(Cn2c(SCCN3CCOCC3)nc3c2c(=O)n(C)c(=O)n3C)c1	8.3%	?	2.4%	-1.2	-14.1%	-5.5%
